We go through one compound from ChEMBL document CHEMBL2218924, “A broad activity screen in support of a chemogenomic map for kinase signalling research and drug discovery” (Biochem J, 2013).

Structures are written as SMILES.

Experiment [1] deals with T1, Ephrin type-A receptor 3 (Homo sapiens) (UniProt P29320).
T1 sequence (whole entry): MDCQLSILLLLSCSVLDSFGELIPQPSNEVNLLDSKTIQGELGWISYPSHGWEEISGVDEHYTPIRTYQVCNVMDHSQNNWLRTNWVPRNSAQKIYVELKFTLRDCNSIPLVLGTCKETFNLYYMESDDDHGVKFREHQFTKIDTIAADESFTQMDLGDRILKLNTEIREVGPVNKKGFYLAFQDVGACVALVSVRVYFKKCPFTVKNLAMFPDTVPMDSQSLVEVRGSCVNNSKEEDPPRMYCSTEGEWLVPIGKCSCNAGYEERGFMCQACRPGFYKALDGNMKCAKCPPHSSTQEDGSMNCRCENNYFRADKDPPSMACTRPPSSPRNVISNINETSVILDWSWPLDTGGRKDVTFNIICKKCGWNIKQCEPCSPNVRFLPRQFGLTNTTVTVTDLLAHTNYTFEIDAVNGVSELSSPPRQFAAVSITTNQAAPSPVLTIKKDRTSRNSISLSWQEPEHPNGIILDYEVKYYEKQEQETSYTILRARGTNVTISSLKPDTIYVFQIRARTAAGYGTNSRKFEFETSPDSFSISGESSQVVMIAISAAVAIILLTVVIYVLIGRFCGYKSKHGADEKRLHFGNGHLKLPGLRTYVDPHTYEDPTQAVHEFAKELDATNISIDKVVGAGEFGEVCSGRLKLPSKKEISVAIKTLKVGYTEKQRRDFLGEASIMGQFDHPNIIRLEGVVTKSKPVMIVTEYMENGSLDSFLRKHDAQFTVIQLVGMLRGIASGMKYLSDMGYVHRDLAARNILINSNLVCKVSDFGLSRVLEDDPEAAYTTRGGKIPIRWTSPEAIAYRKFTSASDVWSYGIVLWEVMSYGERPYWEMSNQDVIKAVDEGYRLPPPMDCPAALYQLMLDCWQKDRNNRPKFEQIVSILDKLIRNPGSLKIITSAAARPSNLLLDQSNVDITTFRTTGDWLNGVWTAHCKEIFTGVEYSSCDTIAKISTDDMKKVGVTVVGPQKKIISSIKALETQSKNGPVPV
The settings on record: at 10 µM.

In experiment [2] the target is Ephrin type-A receptor 5 (Homo sapiens) (UniProt P54756). The settings on record: at 1 µM.
Experiment [3] has the same target. Conditions: at 10 µM.
The target of experiment [4] is Ephrin type-A receptor 7 (Homo sapiens) (UniProt Q15375). The settings on record: at 1 µM.
Experiment [5] shares this target. Conditions: at 10 µM.
Experiment [6] has as its target T2, Ephrin type-A receptor 8 (Homo sapiens) (UniProt P29322).
T2 sequence (whole entry): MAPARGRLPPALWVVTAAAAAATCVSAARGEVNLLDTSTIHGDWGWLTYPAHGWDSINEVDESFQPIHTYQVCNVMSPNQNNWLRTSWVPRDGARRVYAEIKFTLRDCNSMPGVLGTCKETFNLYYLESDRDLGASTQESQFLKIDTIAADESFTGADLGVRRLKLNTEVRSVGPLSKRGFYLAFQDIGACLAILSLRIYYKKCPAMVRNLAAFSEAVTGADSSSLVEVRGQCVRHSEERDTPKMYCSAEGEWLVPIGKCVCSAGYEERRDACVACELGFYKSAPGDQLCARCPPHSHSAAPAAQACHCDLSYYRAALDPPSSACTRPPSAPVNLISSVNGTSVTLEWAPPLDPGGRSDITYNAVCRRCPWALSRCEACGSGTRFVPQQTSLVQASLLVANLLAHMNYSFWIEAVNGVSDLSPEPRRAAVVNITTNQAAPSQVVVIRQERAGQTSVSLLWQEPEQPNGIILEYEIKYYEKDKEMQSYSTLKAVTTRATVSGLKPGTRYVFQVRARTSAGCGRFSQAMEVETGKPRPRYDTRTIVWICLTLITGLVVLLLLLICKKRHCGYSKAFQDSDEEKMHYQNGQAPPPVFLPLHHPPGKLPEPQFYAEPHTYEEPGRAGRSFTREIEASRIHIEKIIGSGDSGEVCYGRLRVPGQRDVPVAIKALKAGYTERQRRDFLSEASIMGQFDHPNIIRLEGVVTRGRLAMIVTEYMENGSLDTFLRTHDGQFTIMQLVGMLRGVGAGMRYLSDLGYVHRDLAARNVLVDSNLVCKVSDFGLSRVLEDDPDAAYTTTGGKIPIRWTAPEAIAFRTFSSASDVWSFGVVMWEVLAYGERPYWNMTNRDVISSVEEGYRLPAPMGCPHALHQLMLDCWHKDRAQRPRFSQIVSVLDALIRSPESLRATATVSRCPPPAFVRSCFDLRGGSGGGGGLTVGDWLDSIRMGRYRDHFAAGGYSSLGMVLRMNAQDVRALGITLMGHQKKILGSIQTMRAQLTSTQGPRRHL
The settings on record: at 1 µM.

Experiment [7] addresses T2, Ephrin type-A receptor 8 (Homo sapiens). Conditions: at 10 µM.
For experiment [8], the target named is T3, Ephrin type-B receptor 1 (Homo sapiens) (UniProt P54762).
T3 sequence (whole entry): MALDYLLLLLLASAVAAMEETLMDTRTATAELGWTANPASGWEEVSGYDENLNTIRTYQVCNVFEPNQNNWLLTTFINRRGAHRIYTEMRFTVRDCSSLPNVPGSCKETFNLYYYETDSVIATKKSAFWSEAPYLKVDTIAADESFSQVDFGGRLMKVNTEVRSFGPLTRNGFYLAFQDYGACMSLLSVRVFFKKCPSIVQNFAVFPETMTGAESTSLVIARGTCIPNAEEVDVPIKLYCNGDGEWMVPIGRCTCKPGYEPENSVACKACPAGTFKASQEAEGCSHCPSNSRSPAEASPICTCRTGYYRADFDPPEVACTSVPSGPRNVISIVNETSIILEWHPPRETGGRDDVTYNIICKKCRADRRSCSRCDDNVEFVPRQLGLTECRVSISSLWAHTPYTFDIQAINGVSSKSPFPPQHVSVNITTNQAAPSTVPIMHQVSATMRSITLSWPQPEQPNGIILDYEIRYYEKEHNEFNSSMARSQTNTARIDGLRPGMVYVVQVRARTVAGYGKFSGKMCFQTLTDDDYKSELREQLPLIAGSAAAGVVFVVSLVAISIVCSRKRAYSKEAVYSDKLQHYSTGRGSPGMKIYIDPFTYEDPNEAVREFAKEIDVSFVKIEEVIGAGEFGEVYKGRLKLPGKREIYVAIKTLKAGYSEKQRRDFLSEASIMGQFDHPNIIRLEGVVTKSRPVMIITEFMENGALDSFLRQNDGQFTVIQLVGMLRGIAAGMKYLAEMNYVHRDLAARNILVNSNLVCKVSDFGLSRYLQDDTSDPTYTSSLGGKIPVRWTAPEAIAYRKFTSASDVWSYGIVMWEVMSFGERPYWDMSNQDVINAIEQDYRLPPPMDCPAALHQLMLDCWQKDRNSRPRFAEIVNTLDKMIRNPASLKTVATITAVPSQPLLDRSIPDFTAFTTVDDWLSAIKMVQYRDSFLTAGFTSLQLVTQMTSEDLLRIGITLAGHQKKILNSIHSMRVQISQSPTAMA
Conditions: at 10 µM.

Experiment [9] concerns the target T4, Ephrin type-B receptor 4 (Homo sapiens) (UniProt P54760).
T4 sequence (whole entry): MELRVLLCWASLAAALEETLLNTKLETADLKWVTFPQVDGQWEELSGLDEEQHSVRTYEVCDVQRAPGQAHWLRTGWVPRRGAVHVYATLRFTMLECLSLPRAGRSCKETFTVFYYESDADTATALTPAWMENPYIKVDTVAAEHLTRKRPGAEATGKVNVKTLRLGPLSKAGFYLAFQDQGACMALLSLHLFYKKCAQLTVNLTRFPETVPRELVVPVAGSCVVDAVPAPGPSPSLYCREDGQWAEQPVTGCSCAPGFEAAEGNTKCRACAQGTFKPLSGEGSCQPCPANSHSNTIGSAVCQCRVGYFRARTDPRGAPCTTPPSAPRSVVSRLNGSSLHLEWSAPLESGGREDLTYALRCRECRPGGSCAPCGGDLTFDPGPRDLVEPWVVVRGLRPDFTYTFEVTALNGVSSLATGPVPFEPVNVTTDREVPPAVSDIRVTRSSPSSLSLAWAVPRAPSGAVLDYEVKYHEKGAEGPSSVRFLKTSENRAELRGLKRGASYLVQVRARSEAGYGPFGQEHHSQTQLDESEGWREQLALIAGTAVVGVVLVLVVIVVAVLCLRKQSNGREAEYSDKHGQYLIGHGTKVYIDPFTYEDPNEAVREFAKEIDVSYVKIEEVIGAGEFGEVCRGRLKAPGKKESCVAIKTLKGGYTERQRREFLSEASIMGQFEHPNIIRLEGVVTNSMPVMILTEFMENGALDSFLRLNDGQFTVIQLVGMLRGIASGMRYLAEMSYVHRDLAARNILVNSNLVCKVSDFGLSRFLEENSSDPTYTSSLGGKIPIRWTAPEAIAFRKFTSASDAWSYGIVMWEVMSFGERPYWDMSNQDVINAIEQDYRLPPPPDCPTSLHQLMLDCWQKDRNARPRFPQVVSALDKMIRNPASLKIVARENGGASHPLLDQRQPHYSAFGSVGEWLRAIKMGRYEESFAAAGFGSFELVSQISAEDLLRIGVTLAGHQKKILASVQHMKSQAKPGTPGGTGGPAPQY
The settings on record: at 1 µM.

Experiment [10] concerns the target T4, Ephrin type-B receptor 4 (Homo sapiens). The settings on record: at 10 µM.
Experiment [11] addresses Focal adhesion kinase 1 (Homo sapiens) (UniProt Q05397). Conditions: at 1 µM.

Chain of Ephrin type-A receptor 5 (Homo sapiens) (P54756 whole entry): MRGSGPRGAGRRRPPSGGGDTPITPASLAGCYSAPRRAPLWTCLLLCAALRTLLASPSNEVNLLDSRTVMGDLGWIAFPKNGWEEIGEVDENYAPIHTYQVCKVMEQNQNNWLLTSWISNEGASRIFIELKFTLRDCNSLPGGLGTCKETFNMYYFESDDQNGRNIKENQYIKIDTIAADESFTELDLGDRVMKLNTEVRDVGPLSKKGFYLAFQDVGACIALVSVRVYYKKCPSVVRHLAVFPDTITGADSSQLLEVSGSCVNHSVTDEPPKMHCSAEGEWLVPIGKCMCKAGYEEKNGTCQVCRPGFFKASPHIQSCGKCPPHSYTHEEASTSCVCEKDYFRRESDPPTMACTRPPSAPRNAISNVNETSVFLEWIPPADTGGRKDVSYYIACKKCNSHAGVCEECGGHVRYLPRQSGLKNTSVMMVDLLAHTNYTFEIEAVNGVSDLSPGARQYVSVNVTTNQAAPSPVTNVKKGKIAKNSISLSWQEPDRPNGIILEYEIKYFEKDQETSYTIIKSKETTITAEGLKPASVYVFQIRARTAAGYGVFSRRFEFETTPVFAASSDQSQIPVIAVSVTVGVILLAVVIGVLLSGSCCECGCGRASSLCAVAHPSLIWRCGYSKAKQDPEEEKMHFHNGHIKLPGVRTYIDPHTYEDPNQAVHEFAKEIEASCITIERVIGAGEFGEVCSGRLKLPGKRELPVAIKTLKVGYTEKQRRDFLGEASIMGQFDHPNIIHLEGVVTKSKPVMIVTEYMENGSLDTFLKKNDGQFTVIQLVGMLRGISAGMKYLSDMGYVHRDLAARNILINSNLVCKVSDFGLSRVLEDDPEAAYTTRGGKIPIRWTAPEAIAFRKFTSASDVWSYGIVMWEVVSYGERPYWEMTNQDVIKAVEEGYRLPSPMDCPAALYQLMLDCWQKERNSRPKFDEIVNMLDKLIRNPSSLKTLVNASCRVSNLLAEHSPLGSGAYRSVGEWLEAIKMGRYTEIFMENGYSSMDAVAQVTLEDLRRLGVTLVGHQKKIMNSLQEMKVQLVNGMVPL
Chain of Ephrin type-A receptor 7 (Homo sapiens) (Q15375 28-998 limits assumed): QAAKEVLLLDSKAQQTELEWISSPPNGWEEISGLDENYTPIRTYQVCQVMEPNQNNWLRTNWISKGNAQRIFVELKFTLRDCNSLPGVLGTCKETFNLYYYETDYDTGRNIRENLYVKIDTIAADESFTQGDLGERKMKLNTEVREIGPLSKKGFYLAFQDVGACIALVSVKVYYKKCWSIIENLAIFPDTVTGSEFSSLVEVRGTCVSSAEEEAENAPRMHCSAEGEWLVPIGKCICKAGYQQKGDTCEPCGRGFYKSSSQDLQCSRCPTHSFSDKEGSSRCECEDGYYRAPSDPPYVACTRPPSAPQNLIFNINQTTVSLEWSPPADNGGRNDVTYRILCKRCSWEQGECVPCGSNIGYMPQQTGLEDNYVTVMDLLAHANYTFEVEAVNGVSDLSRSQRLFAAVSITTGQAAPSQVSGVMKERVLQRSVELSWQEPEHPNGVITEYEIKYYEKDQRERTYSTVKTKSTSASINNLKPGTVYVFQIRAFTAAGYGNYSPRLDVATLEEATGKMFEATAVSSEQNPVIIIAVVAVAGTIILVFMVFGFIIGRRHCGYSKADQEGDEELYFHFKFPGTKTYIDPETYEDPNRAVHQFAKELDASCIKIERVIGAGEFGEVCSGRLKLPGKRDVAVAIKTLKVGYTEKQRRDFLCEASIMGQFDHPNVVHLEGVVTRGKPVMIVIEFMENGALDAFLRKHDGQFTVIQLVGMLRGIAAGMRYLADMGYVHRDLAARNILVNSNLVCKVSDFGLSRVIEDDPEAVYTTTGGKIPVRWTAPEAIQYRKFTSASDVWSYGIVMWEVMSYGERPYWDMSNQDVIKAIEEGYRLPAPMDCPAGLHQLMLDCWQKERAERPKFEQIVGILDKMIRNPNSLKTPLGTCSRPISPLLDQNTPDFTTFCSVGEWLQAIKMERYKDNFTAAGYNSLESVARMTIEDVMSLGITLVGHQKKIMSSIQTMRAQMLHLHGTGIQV
Chain of Focal adhesion kinase 1 (Homo sapiens) (Q05397 2-1052 limits assumed): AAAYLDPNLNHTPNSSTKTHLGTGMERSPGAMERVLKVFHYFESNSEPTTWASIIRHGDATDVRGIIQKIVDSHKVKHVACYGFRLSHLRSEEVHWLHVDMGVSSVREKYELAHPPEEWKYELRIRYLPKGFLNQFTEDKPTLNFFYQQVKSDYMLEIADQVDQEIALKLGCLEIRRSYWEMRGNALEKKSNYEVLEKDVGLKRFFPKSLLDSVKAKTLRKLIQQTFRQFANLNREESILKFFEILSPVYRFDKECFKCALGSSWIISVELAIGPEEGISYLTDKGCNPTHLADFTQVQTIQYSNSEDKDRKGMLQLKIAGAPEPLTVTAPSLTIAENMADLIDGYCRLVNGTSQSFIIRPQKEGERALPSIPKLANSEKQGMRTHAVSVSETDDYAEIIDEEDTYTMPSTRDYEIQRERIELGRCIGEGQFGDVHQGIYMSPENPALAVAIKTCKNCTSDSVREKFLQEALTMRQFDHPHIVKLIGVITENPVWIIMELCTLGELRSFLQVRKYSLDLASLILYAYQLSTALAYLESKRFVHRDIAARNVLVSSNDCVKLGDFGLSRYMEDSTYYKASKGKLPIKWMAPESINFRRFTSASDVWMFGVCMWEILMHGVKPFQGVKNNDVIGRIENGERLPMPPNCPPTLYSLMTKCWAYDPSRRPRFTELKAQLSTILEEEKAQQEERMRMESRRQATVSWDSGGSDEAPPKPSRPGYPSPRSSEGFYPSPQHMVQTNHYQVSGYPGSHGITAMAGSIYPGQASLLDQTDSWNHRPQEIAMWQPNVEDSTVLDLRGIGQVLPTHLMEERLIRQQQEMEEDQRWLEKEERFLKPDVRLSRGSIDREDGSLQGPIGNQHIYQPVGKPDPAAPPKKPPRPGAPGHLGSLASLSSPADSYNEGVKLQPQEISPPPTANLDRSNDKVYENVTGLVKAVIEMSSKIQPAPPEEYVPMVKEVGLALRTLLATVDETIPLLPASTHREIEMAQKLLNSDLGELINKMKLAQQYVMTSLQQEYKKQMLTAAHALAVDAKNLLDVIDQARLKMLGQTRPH

Take `O=C1C(Cl)=C(N2C(=O)CCC2=O)C(=O)c2ccccc21`: the residual activity in [1] turned out to be 89%; in experiment [2], 119%; in [3], 96%; in experiment [4], 99%; in experiment [5] it was 92%; in experiment [6] it was 96%. For the same compound, the residual activity in [7] was 92%; in [8], 93%; in experiment [9], 93%; in experiment [10], 81%; in [11] it was 93%.

For orientation: residual activity means the signal under treatment as a percentage of the control signal.
